# From PubChem BioAssay (Tox21)
# Records with an inconclusive call do not appear. The source made the active and inactive calls. The call rests on the fitted dose curve; in most records, active means well fitted cell-killing curve with a large enough effect in the repeat runs; inconclusive means weak or mixed curves, or effect the other way; inactive means flat fitted curve, though single readings scatter.
# Experiment: qHTS assay to identify small molecule antagonists of the androgen receptor (AR) signaling pathway using the MDA cell line in the presence of 0.5 nM R1881 - cell viability counter screen (AID 1259242); further: nearly all actives have a fitted effect of over 45% in size
# Details: MDA-kb2 viability, CellTiter-Fluor protease fluorescence, 16 h; series mostly up to 92.4 µM; viability change, negative = cytotoxic: at the top concentration
# Text: U.S. Tox21 Program National Center for Advancing Translational Sciences [NCATS] NIH Chemical Genomics Center [NCGC] U.S. Environmental Protection Agency [EPA] National Institutes of Environmental Health Sciences [NIEHS] National Toxicology Program [NTP] U.S. Food and Drug Administration [FDA] Tox21 Assay Overview: Androgen receptor (AR) is an important member of the nuclear receptor family. Its signaling plays a critical role in AR-dependent prostate cancer and other androgen related diseases. Considerable attention has been given in the past decades to develop methods to study and screen for the environmental chemicals that have the potential to interfere with metabolic homeostasis, reproduction, developmental and behavioral functions. Therefore AR binding assay for screening androgen antagonists can be used to identify potential endocrine disruptors. MDA-kb2 cells (from ATCC, deposited by Wilson et al.) were used to screen for AR inhibitors against Tox21 compound libraries. These cells are human breast carcinoma cells that were stably transfected with a luciferase reporter gene under control of the MMTV promoter that contains response elements for both androgen receptor (AR) and glucocorticoid receptor (GR). The current screening for identification of AR inhibitors against Tox21 libraries used lower concentration of (0.5 nM) R1881 as a stimulator. The cytotoxicity of the Tox21 compound libraries against MDA-kb2 cell line was tested by measuring live-cell protease activity using CellTiter-Fluor assay in the same wells.
# Tox21 Assay Protocol Summary: MDA-kb2 cells (cells cultured without CO2) were dispensed at 3,000 cells/well in 4 uL of culture medium into white wall/solid-bottom 1536-well plates (Corning Life Sciences, Corning, NY) using a Multidrop Combi (ThermoFisher Scientific, Waltham, MA) dispenser. After the assay plates were incubated at a 37C and 0% CO2 for 5 hr, 23 nL of compounds dissolved in DMSO, positive controls or DMSO only was transferred to the assay plate by a Pintool station (Kalypsys, San Diego, CA). The transfer of compounds was followed by the addition of 1 uL of 0.5 nM (final concentration) agonist (R1881)/culture medium using a Flying Reagent Dispenser (FRD, Aurora Discovery, San Diego, CA). The plates were incubated at 37C and 0% CO2 for 16 hr. For cytotoxicity assay, 1 uL of CellTiter-Fluor reagent (Promega Corporation, Madison, WI) was added to each well using the FRD and after 30 min incubation at 37C and 0% CO2, The fluorescence intensity was measured using ViewLux plate reader (PerkinElmer, Shelton, CT).
# On the % scale 0 is the no-effect control and ±100 the full control effect.
SMILES,"viability change, negative = cytotoxic",Potency
Cc1nc2ccccn2c(=O)c1CCN1CCC(C(=O)c2ccc(F)cc2)CC1,-10.2% [at 42.5 µM] (inactive),
CCCCCCCCCCCCCCCCBr,2.08% [at 19 µM] (inactive),
COC(=O)CC(=O)C(C)(C)C,-7.21% (inactive),
CCCCCC=CCC=CCCCCCCCC(=O)OCC,-1.73% [at 42.5 µM] (inactive),
CC1(C)C2=CCCC(C)(C)[C@]23CC[C@H]1C3,-2.35% (inactive),
COc1cc2c(cc1OC)-c1cc(=Nc3c(C)cc(C)cc3C)n(C)c(=O)n1CC2,2.55% [at 42.5 µM] (inactive),
O=C(CCCCCCCCC#CI)Oc1ccccc1,0.978% [at 42.5 µM] (inactive),
CC(CCO)CCc1ccccc1 (stereo not given),5.65% (inactive),
CC(=O)OCC(=O)[C@H]1CC[C@H]2[C@@H]3CCC4=CC(=O)CC[C@]4(C)[C@H]3CC[C@]12C,1.32% [at 42.5 µM] (inactive),
Cc1ccc(S(=O)(=O)NC2CCCCC2)cc1,-1.29% (inactive),
Brc1cc(-c2ccc(Br)c(Br)c2Br)cc(Br)c1Br,2.12% [at 42.5 µM] (inactive),
CCCCCCOC(=O)CCCCCCCC(=O)OCCCCCC,1.21% (inactive),
COCCOC(=O)C1=C(C)NC(C)=C(C(=O)OC/C=C/c2ccccc2)C1c1cccc([N+](=O)[O-])c1 (stereo not given),-11% [at 42.5 µM] (inactive),
O=[N+]([O-])c1cccc(S(=O)(=O)NCCNS(=O)(=O)c2cccc([N+](=O)[O-])c2)c1,-1.04% [at 42.5 µM] (inactive),
COCCOC,-15.9% (inactive),
CCCCCCCCCCCC[N+](C)(C)CC(=O)[O-],-0.0313% (inactive),
Nc1ccc(C(=O)OCCCOC(=O)c2ccc(N)cc2)cc1,-1.86% (inactive),
CN1C(=O)CC(C)(c2ccccc2)C1=O (stereo not given),3.47% [at 42.5 µM] (inactive),
C=CC(C)=CCC=C(C)C,-0.0117% (inactive),
O=C(CCCN1CCC(O)(c2ccc(Br)cc2)CC1)c1ccc(F)cc1,-4.8% [at 42.5 µM] (inactive),

SMILES,"viability change, negative = cytotoxic",Potency
OCC1CC=CCC1 (stereo not given),2.87% (inactive),
CC(C)OCC1CO1 (stereo not given),1.73% (inactive),
CCOC(=O)[C@@H](C)Oc1ccc(Oc2nc3ccc(Cl)cc3o2)cc1,5.84% (inactive),
Nc1ccc(S(=O)(=O)O)cc1,0.47% (inactive),
CCc1cccc(N(C)C(N)=Nc2cccc3ccccc23)c1,-1.23% [at 42.5 µM] (inactive),
CCOC(=O)C(C)Oc1ccc(Oc2nc3ccc(Cl)cc3o2)cc1 (stereo not given),2.28% (inactive),
CCC(C(=O)OCCN(CC)CC)c1ccccc1 (stereo not given),6.64% [at 42.5 µM] (inactive),
CCC1(C)CC(=O)NC1=O (stereo not given),1.19% [at 42.5 µM] (inactive),
C1COCO1,0.882% (inactive),
COc1ccc(C(=O)c2cccc(O)c2)c(OC)c1,-0.959% (inactive),
CCCc1c(OCCCOc2ccc(OCC(=O)O)cc2)ccc(C(C)=O)c1O,0.897% (inactive),
NC(=O)Nc1ccc(Cl)c(Cl)c1,5.65% (inactive),
Cc1oncc1C(=O)Nc1ccc(C(F)(F)F)cc1,,inactive
OC(CCCN1CCCCC1)(c1ccccc1)c1ccccc1,-1.5% [at 42.5 µM] (inactive),
C[C@@H]1C[C@H]2[C@@H]3CCC4=CC(=O)C=C[C@]4(C)[C@@]3(F)[C@@H](O)C[C@]2(C)[C@H]1C(=O)CO,6.46% [at 42.5 µM] (inactive),
CC1(C)O[C@@H]2C[C@H]3[C@@H]4CCC5=CC(=O)C=C[C@]5(C)[C@H]4[C@@H](O)C[C@]3(C)[C@]2(C(=O)CO)O1,-1.34% [at 42.5 µM] (inactive),
CC(=O)Nc1ccccc1C,4.53% (inactive),
C=C(C)C(=O)OCCOC(=O)CC(C)=O,3.98% (inactive),
CCC(C)(C)C1CCC(O)CC1 (stereo not given),2.05% (inactive),
CN(C(=O)C(Cl)Cl)c1ccc(OC(=O)c2ccco2)cc1,-0.201% [at 42.5 µM] (inactive),
